Bioassay records from PubChem BioAssay.
In the library only some 6.2% were active in any assay of this set; here they are far more common.
KB-V1 cytotox: KB-V1 MDR subline cytotoxicity; KB-V1 MDR cells viability, CellTiter-Glo, 72 h; Potency, µM (top dose mostly 46.1 µM), actives largely listed as cytotoxic; hit rate 3.4% among 400,000; further: nearly all actives have a fitted effect of over 60% in size
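Following 72 h at 37 degrees C with compound, KB-V1 cell viability was read by CellTiter-Glo luminescence, medium being phenol-red-free DMEM plus 10% FBS; concentration-response parameters came from normalized, curve-fitted qHTS data.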
ATXN2 expr inh: inhibitors of ATXN2 expression; HEK-293 ATXN2-luciferase reporter, luminescence, 24 h; Potency, µM (titrated, usually from 57 µM), most hits filed as inhibitors; hit rate 0.72% among 360,000; AID 1745845; further: nearly all actives have a fitted effect of over 55% in size
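ATXN2-luciferase reporter cells (luciferase flanked by upstream and downstream ATXN2 gene portions) were treated 24 h at 37 °C with compounds at up to 57 uM. SteadyGlo luminescence gave expression; GF-AFC fluorescence gave viability.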
HT1080 IDH1KD tx: HT-1080 IDH1 knockdown cell toxicity (counter line) | hit rate 2% among 360,000 | HT-1080 IDH1 knockdown viability, ATP luminescence, 48 h | AID 686971 | Potency, µM (top dose mostly 46.1 µM), hits mostly cytotoxic
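Cytotoxicity counter-line: IDH1KD HT-1080, 48 h, CellTiter-Glo. Curves classed by r2, magnitude and activity.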
KB-3-1 tox: kills parental KB-3-1 adenocarcinoma cells. hit rate 1.4% among 400,000. Potency, µM (top dose mostly 46.1 µM), most hits filed as cytotoxic. KB-3-1 viability, CellTiter-Glo ATP luminescence, 72 h. AID 1347075; further: nearly all actives have a fitted effect of over 60% in size
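Cells are dispensed, compounds pinned in, plates held at 37 °C for 72 h, then CellTiter-Glo is added and luminescence read after 10 minutes. Cell line: parental KB-3-1 in phenol-red-free DMEM, 10% FBS.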
HT1080-NT tox: kills 2HG-producing HT-1080-NT fibrosarcoma cells; HT-1080-NT fibrosarcoma viability, CellTiter-Glo ATP luminescence, 48 h; Potency, µM (series often up to 46.1 µM), usual class: cytotoxic; hit rate 1.6% among 360,000;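 further: NT is the 2HG producing partner of a matched IDH1 knockdown line; nearly all actives have a fitted effect of over 55% in size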
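Toxicity toward the 2HG-producing NT line was scored as %Activity, normalised to DMSO and no-cell wells, from CellTiter-Glo luminescence after 48 hours' treatment.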
S2 tox: reduces viability in counter-screen for ATXN expression inhibitors | S2 cells (HEK-293 line with an ATXN2-luciferase reporter) viability, CellTiter-Fluor protease fluorescence, 24 h | Potency, µM (titrated, usually from 56.7 µM), usual class: cytotoxic | hit rate 0.49% among 400,000; further: nearly all actives have a fitted effect of over 40% in size
Hits are given with their value; 0 = inactive; ? = inconclusive; - = no result shown; ! = repeats disagree; [ ] = remark or other dose. The call rests on the fitted dose curve; in most records, active means well fitted curve in the direction sought with a large enough effect; inconclusive means small, poorly fitted or top-dose-only effect, or another doubt; inactive means no such curve, though single readings can be large; an effect the other way counts as inactive or inconclusive.

SMILES	KB-V1 cytotox	ATXN2 expr inh	HT1080 IDH1KD tx	KB-3-1 tox	HT1080-NT tox	S2 tox
CN1CCCC(CNC(=O)c2cnn(-c3ncc4c(n3)-c3ccccc3CC4)c2C2CC2)C1 (stereo not drawn)	-	-	-	-	-	0
COCCCn1c(-c2ccc(S(=O)(=O)N3CCOCC3)cc2)csc1=Nc1ccccc1	0	31.6µM	0	?	0	?
COc1ccc(C2=C(CN(C)C)C(c3ccccc3)c3ccccc3O2)cc1 (stereo not drawn)	12µM	?	23µM	0	21µM	?
CCc1cc2c(=O)n(Cc3ccco3)c(SCc3c(C)noc3C)nc2s1	2.91µM	0	14.6µM	5.8µM	?	?
CCCCCn1c2c(c(=N)c3ccccc31)CCC2	?	?	2.9µM	3.7µM	?	0
O=C(NC1CCCCC1)C1c2ccccc2OCC(=O)N1Cc1ccccn1 (stereo not drawn)	0	0	0	0	0	0
c1ccc(-c2noc(-c3ccncc3)n2)nc1	0	0	?	?	11.2µM	0
CCOc1cc(-c2noc(N)c2C(=O)OC)cc(OCC)c1OCC	12µM	0	0	0	0	?
Cc1ccc(Cn2c(C)c(CNCCCc3ccccc3)c(C(=O)O)c2C)cc1	0	0	-	0	-	0
COc1ccc(CC(=O)O/N=C(\N)c2ccncc2)cc1OC	0	-	0	0	0	0
C/C(=N/NC(=O)CNS(=O)(=O)c1ccccc1)c1ccc(Br)cc1	0	0	0	0	0	0
Cc1ccc(CNC(=O)C(C)n2nc(C)c3sc4ccccc4c3c2=O)cc1 (stereo not drawn)	0	-	-	0	-	-
COc1ccc(/C=C2\SC(=O)N=C2N)cc1OC	0	-	0	0	0	0
COCCOC(=O)c1[nH]c2c(c1C)C(=O)CC(c1ccco1)C2 (stereo not drawn)	1.2µM	0	1.6µM	1.2µM	2.3µM	?
O=S1(=O)CC(N2CCN(CC3CC3)CC2)CN1Cc1ccc(F)cc1 (stereo not drawn)	0	0	0	0	0	0
CCOC1=C2CN(S(=O)(=O)c3ccc(C)cc3)C(c3cccc(Cl)c3)CC2N(S(=O)(=O)c2ccc(Cl)cc2)C(c2ccccc2)C1 (stereo not drawn)	0	-	0	5.2µM	0	-
COc1cc(OC)cc(C(=O)Oc2c(CN3CCOCC3)cc(Cl)c3cccnc23)c1	?	0	0	0	?	?
CC(=O)OCCCNc1cc(Sc2nc3ccccc3s2)c2nonc2c1[N+](=O)[O-]	0	16µM	0	0	0	-
O=C(c1ccc(CS(=O)c2cccc(Cl)c2)o1)N1CCCCCC1 (stereo not drawn)	23µM	0	0	0	0	0
COCCN1C(=O)c2oc3ccc(C)cc3c(=O)c2C12C(=O)N(C)c1ccccc12 (stereo not drawn)	0	0	-	0	-	0
O=C(Nc1ccc(Cl)c(Cl)c1)Nc1ccccc1C(=O)O	15µM	0	?	?	?	?
CC(C)(C)OC(=O)N[C@H]1CCCCCC=C[C@@H]2C[C@@]2(C(=O)NS(=O)(=O)C2CC2)NC(=O)[C@@H]2C[C@@H](OC(=O)N3Cc4cccc(F)c4C3)CN2C1=O	-	0	-	-	-	-
CN(C)S(=O)(=O)c1cccc(C(=O)Nc2cc(Cl)cc(Cl)c2)c1	?	0	?	0	?	0
Cc1ccc(C)c(OCC(O)CN2CCC(CN3C(=O)c4cccc5cccc(c45)C3=O)CC2)c1 (stereo not drawn)	2.6µM	28µM	0	18µM	0	-
COc1ccc(C2c3c(n(C)c4ccccc34)C(=O)N2CC(=O)Nc2ccc(C)cc2Cl)cc1 (stereo not drawn)	0	-	-	0	-	-
SMILES	KB-V1 cytotox	ATXN2 expr inh	HT1080 IDH1KD tx	KB-3-1 tox	HT1080-NT tox	S2 tox
CCC(=O)N1CCN(c2ccc(Cl)cc2NC(=O)c2ccc3c(c2)OCCO3)CC1	5.2µM	0	0	0	0	0
COc1ccc(CCN(C)C(=O)COc2ccc(C(=O)c3ccccc3)cc2)cc1OC	0	0	0	0	0	0
NC(=O)c1ccccc1NC(=O)/C=C/c1ccccc1	?	0	0	0	0	?
CCS(=O)(=O)NCc1c(C)ncc2c1CCN(C(=O)c1csc(-c3cccs3)n1)C2	-	-	-	-	-	0
Cc1ccc(/C=C(\C#N)c2nn(-c3ccccc3)c(N)c2C#N)cc1	20.6µM	0	0	0	0	0
CCOc1ccc(Br)cc1S(=O)(=O)Nc1ccc(C(=O)Nc2ccc(C)cc2)cc1	7.31µM	0	0	0	0	?
O=C1CC(c2ccccc2)CC(O)=C1C=NCc1ccccc1 (stereo not drawn)	0	0	0	0	0	0
CCN1C[C@H](C)n2c(c(O)c3c(=O)n(Cc4ccc(F)c(Cl)c4)nc(C(=O)NC)c32)C1=O	-	0	-	-	-	-
Cc1ccc(NC(=O)CCCCCCCCCCC2COCCO2)c(C)c1 (stereo not drawn)	18.4µM	0	0	0	0	0
COC(=O)NC(=C(Cl)Cl)S(=O)(=O)c1ccccc1	18µM	?	0	16µM	0	?
Cc1ccc(/C=C/C(=O)N2CCC(Cc3ccccc3)CC2)cc1	21µM	0	0	0	0	0
